Data on 40 compounds can be found in PubChem BioAssay AID651605 (National Center for Advancing Translational Sciences (NCATS), 2012).

SMILES strings stand for the structures. Inconclusive results are not listed. Calls of active or inactive are those of the source. The call rests on the fitted dose curve; in most records, active means well fitted inhibition curve with a large enough effect; inconclusive means small, poorly fitted or top-dose-only effect; inactive means flat fitted curve, though single readings scatter.

Chain of Ubiquitin carboxyl-terminal hydrolase 1 (Homo sapiens) (O94782 whole entry, looked up): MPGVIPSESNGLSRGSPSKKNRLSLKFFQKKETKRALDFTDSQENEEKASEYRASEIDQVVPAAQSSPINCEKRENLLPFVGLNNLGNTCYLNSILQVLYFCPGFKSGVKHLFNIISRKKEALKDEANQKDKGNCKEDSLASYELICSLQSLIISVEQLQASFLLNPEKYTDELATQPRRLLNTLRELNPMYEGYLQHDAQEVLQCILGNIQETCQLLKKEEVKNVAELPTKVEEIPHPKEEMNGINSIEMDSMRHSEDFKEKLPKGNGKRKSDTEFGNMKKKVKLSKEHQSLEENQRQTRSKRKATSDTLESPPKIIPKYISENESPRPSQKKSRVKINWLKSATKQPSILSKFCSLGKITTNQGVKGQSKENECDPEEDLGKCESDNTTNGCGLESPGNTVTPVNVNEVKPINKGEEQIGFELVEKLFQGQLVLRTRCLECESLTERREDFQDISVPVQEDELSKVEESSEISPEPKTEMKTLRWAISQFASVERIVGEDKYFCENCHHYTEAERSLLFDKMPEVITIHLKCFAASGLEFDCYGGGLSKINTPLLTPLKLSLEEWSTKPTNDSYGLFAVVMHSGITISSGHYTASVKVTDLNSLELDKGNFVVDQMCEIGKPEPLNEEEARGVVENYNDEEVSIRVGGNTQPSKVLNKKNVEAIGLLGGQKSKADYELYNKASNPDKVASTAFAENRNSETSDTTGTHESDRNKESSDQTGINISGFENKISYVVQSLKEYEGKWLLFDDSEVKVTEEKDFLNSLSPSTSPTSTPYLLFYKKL

This experiment deals with Ubiquitin carboxyl-terminal hydrolase 1 (Homo sapiens) (UniProt O94782). The experiment is described as follows: Inhibitors of USP1/UAF1: SAR in Primary Assay. Conditions: Recombinant USP1/UAF1, Ub-Rhodamine cleavage fluorescence; series mostly up to 57.1 µM; activity change, negative = inhibition: at the top concentration. The source says:
Deubiquitinating enzymes (DUBs) are a class of enzymes that can cleave isopeptide bond formed between the C-terminal carboxylate of ubiquitin and a lysine side-chain amino group on the target protein. Among them, ubiquitin specific proteases (USPs) constitute the largest DUB family. Human USPs are emerging as promising targets for pharmacological intervention because of their connection to a number of human diseases, including prostate, colon and breast cancer (1, 2), pediatric acute lymphoblastic leukemia (3), and familial cylindromatosis (4). The advantage of inhibiting USPs lies in the potential specificity of therapeutic intervention that can lead to better efficacy and reduce nonspecific side effects. In a collaboration between the University of Delaware and the NIH Chemical Genomics Center, a high-throughput screen assay was developed to screen for USP1/UAF1 inhibitors (5). This assay was used to test the analogs that were synthesized based on SAR around the original hit. NIH Chemical Genomics Center [NCGC] NIH Molecular Libraries Probe Centers Network [MLPCN] MLPCN Grant: DA030552-01 Assay Submitter (PI): Zhihao Zhuang, University of Delaware 1. Priolo, C., et al. (2006) The isopeptidase USP2a protects human prostate cancer from apoptosis. Cancer Res 66, 8625-8632 2. Popov, N., et al. (2007) The ubiquitin-specific protease USP28 is required for MYC stability. Nat Cell Biol 9, 765-774 3. De Pitta, C., et al. (2005) A leukemia-enriched cDNA microarray platform identifies new transcripts with relevance to the biology of pediatric acute lymphoblastic leukemia. Haematologica 90, 890-898 4. Kovalenko, A., et al. (2003) The tumour suppressor CYLD negatively regulates NF-kappaB signalling by deubiquitination. Nature 424, 801-805 5. Chen, J., et al. (2011) Selective and cell-active inhibitors of the USP1/ UAF1 deubiquitinase complex reverse cisplatin resistance in non-small cell lung cancer cells. Chem Bio 18(11):1390-400.
3 microliters of reagents (buffer in columns 3 and 4 as negative control and 1nM USP1/UAF1 complex in columns 1, 2, and 5-48) are dispensed into Greiner black solid bottom 1536-well assay plates. Compounds are then transferred via Kalypsys pin tool equipped with 1536-pin array (10nl slotted pins, V&P Scientific, San Diego, CA). Following an incubation step of 15 min at room temperature, 1ul of Ub-Rho substrate (150nM final concentration) is added to initiate the reaction. The plates are immediately centrifuged at 1000 rpm for 15 seconds, and subsequently transferred to a ViewLux high-throughput CCD imager (PerkinElmer) wherein kinetic measurements of fluorescence are acquired using 480 nm excitation/540 nm emission filter set (6 reads every 60 seconds, see Table 1). All reagents are diluted in an assay buffer consisting of 50mM HEPES (pH 7.8), 0.5mM EDTA, 0.1 mg/ml BSA, 1mM TCEP, and 0.01% Tween-20.
As for `Fc1ccccc1-c1nc(NCc2ccc(-c3cccnc3)cc2)c2ccccc2n1`, the Potency was 3410 nM (active).
The same measure, in the same setting: the value for `Cc1cnc(-c2ccccc2C(C)C)nc1NCc1cccnc1` was 2150 nM (active); that for `Cc1cnc(-c2ccccc2C(C)C)nc1NCc1ccc(-c2cn[nH]n2)cc1` was 242 nM (active).
On the same count and under the same terms, for `Cc1cc(NCc2ccc(-c3cccnc3)cc2)nc(-c2ccccc2C(C)C)n1` the value was 482 nM (active); for `Cc1cnc(-c2ccccc2C(C)C)nc1NCc1ccc(C(N)=O)cc1`, 4290 nM (active).
Same read-out and setting: for `CC(C)c1ccccc1-c1nccc(NCc2ccc(-c3cccnc3)cc2)n1` the value was 121 nM (active); for `CC(C)(Sc1ccc(CCN(CCCCC2CCCCC2)C(=O)NC2CCCCC2)cc1)C(=O)O`, 24100 nM (active).
In the case of `CC(C)c1ccccc1-c1ncc(F)c(NCc2ccc(-c3ccn[nH]3)cc2)n1`, the Potency was 152 nM (active).
On the same count and under the same terms, for `CC(C)c1ccccc1-c1ncc(N)c(NCc2ccc(-c3cccnc3)cc2)n1` the value was 271 nM (active); for `CC(Nc1nc(-c2ccccc2C(F)(F)F)nc2ccccc12)c1ccc(-c2ccncc2)cc1` (stereo not given), 5410 nM (active); for `Cc1cnc(-c2ccccc2C(C)C)nc1NC(C)c1ccc(-c2cccnc2)cc1` (stereo not given), 136 nM (active).
Same read-out and setting: for `Cc1cnc(-c2ccccc2C(C)O)nc1NCC1CCN(c2cccnc2)CC1` (stereo not given) the value was 2410 nM (active).
Consider `c1cncc(-c2ccc(CNc3nc(N4CCOCC4)nc4ccccc34)cc2)c1`, for which the “activity change, negative = inhibition” value was -18.2% (inactive).
In the case of `Cc1cnc(-c2ccccc2C2CC2)nc1NCc1ccc(-c2cccnc2)cc1`, the Potency is 341 nM (active).
On the same count and under the same terms, the value for `Cc1cnc(-c2ccccc2C(F)F)nc1NCc1ccc(-c2cccnc2)cc1` was 341 nM (active); that for `Fc1cnc(-c2ccccc2C(F)F)nc1NCC1CCN(c2cnccn2)CC1` was 2410 nM (active).
For the compound `COc1ccccc1-c1nc(NCc2ccc(-c3cccnc3)cc2)c2ccccc2n1`, the Potency was 681 nM (active).
Consider `Cc1ccc(-c2ccc(CNc3nc(-c4ccccc4C(C)C)ncc3F)cc2)cn1`, for which the Potency was 76.4 nM (active).
Still for that read-out and setting: for `Cc1cnc(-c2ccccc2C(C)C)nc1NCc1cccs1` the value was 215 nM (active).
With `Cc1cccc(CNc2nc(-c3ccccc3C(C)C)ncc2C)c1`, the Potency is 136 nM (active).
Take `CC(C)c1ccccc1-c1ncc(F)c(NCc2ccc(-n3ccnn3)cc2)n1`: the Potency is 17.1 nM (active).
The same measure, in the same setting: the value for `Fc1cnc(-c2ccccc2C(F)F)nc1NCc1ccc(-c2cccnc2)cc1` was 1210 nM (active).
On the same count and under the same terms, the value for `Cc1ccc(-c2ccc(CNc3nc(-c4ccccc4C(C)C)ncc3C)cc2)cn1` was 42.9 nM (active).
`Cc1cnc(-c2ccccc2C2COC2)nc1NCc1ccc(-n2ccnn2)cc1`: the “activity change, negative = inhibition” value was -9.72% (inactive).
With `Cc1cnc(-c2ccccc2C(C)C)nc1NCc1ccc(C2CCCNC2)cc1` (stereo not given), the Potency is 7640 nM (active).
The same measure, in the same setting: the value for `Brc1ccccc1-c1nc(NCc2ccc(-c3cccnc3)cc2)c2ccccc2n1` was 961 nM (active).
As for `Cc1ccc(-c2ccc(C(C)Nc3nc(-c4ccccc4C(C)C)ncc3C)cc2)cn1` (stereo not given), the Potency is 341 nM (active).
The same measure, in the same setting: the value for `Cc1cnc(-c2ccccc2C(C)C)nc1NCc1ccc(C#N)cc1` was 482 nM (active); that for `FC(F)(F)c1cc(-c2ccc(CNc3nc(-c4ccncc4)nc4ccccc34)cc2)ccn1` was 19200 nM (active); that for `CC(C)c1ccccc1-c1nc(NCc2ccc(-c3cccnc3)cc2)c2ccccc2n1` was 152 nM (active).
Take `FC(F)(F)c1ccccc1-c1nc(NCc2ccc(N3CCOCC3)cc2)c2ccccc2n1`: the Potency is 7640 nM (active).
The same measure, in the same setting: for `FC(F)(F)c1ccccc1-c1nc(NCc2ccc(-c3cccnc3)cc2)c2ccccc2n1` the value was 607 nM (active).
With `Cc1cnc(-c2ccccc2C2COC2)nc1NCC1CCN(c2cccnc2)CC1`, the “activity change, negative = inhibition” value is -6.08% (inactive).
`Cc1cnc(-c2ccccc2C(C)C)nc1NCc1ccc(-c2cccc(S(N)(=O)=O)c2)cc1`: the Potency was 215 nM (active).
Regarding `FC(F)(F)c1ccccc1-c1nccc(NCc2ccc(-c3cccnc3)cc2)n1`, the Potency was 541 nM (active).
Regarding `c1ccc(-c2nc(NCc3ccc(-c4cccnc4)cc3)c3ccccc3n2)cc1`, the Potency is 13600 nM (active).
On the same count and under the same terms, the value for `COc1cnc(-c2ccccc2C(C)C)nc1NCc1ccc(-c2cccnc2)cc1` was 42.9 nM (active); that for `FC(F)(F)c1cc(-c2ccc(CNc3nc(-c4ccccc4C(F)(F)F)nc4ccsc34)cc2)ccn1` was 3410 nM (active); that for `FC(F)(F)c1ccccc1-c1nc(NCc2ccc(C3CCCCC3)cc2)c2ccccc2n1` was 6810 nM (active).
Regarding `Fc1cnc(-c2ccccc2C(F)F)nc1NCC1CCN(c2cnccn2)C1` (stereo not given), the Potency was 21500 nM (active).
